Screening results deposited in PubChem BioAssay by National Center for Advancing Translational Sciences (NCATS).
A549 tox: Nrf2 qHTS screen for inhibitors: counterscreen for cytotoxicity; A549 ARE-Fluc cells, CellTiter-Fluor viability, 18-24 h; 0.16% of 390,000 active; Potency, µM (doses to about 46 µM), without a hit: at the highest dose activity change, negative = cytotoxicity, hits mostly inhibitors; further: potency means the concentration at half of the fitted maximal effect; on the % scale 0 is the no-effect control and ±100 the full control effect
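Cytotoxicity counterscreen: CellTiter-Fluor fluorescence was measured in A549 ARE_Fluc cells after 18-24 h of compound exposure in a concentration series. The subsequent BugLite luminescent read reports ARE-luciferase activity.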
ERG Ets-DNA blk: qHTS for Small Molecule Inhibitors of the ERG Ets/DNA interaction; fluorescence polarization, His-ERG Ets domain / labelled DNA; 0.028% of 370,000 active; Transcriptional regulator ERG (Homo sapiens), P11308; Potency, µM (titrated, usually from 76.9 µM), for the others: top-dose FP activity, negative = inhibition, usual class: inhibitors; active means well fitted inhibition curve with a large enough effect in the polarisation, with a control signal flat; inconclusive means small, poorly fitted or top-dose-only effect, or effect the other way, or a change in a side signal; inactive means no such curve, though single readings can be large or run the other way; the % refers to the polarisation;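 further: polarization taken with two DNA probes labelled with fluorescein and Texas red; potency means the concentration at half of the fitted maximal effect; % of control where 0% means no effect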
Target sequence (P11308 whole entry, looked up, the tested form may be a part): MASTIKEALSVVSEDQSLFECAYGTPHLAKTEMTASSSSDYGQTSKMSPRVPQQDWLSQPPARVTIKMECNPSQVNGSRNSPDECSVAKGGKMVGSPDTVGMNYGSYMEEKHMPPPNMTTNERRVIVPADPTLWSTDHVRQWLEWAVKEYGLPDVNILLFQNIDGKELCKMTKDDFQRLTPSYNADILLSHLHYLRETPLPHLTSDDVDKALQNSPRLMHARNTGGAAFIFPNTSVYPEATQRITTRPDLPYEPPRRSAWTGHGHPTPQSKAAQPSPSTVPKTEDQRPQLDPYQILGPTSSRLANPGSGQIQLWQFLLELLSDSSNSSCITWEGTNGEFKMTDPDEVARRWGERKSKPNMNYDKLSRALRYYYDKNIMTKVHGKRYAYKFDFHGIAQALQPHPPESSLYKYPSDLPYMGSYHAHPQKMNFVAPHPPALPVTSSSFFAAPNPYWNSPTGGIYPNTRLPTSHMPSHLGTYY
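His-tagged ERG Ets domain (1 uM in the protein solution; 300mM KCl, 50mM Tris-HCl, 1mM EDTA, 1mM DTT, pH 7.5) received compound, then a probe mix of 5 nM fluorescein-DNA and 100nM Texas-615-DNA. Fluorescence polarization was read for both dyes.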
LDHA block: qHTS assay for inhibitors of human lactate dehydrogenase; purified LDHA, NADH/diaphorase-resazurin fluorescence; active compounds read low; activity change, % (values are at about 110 or 230 µM); 0.15% of 480,000 active; in the data active means activity change below about -30%; inconclusive means mostly about -25% to -30%;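 further: plate controls were DMSO wells for no effect and wells without enzyme for full effect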
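Enzyme activity of human lactate dehydrogenase 5 (2 nM; 0.06 mM NADH, 0.2 mM pyruvate, 5 min, RT) is measured via a resazurin/diaphorase fluorescence readout of residual NADH.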
Nrf2 block: Nrf2 qHTS screen for inhibitors; AID 504444, 2011; 2.1% of 360,000 active; Potency, µM (highest dose often 46 µM), without a hit: top-dose activity change, negative = inhibition, most hits filed as inhibitors; A549 ARE-Fluc reporter, luciferase luminescence, 18-24 h; further: potency means the concentration at half of the fitted maximal effect; on the % scale 0 is the no-effect control and ±100 the full control effect; nearly all actives have a fitted effect of over 60% in size
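A549 ARE_Fluc cells, 5000/well, 5% FBS OPTI-MEM; compounds in dose-response, 18-24 h at 37 °C/5% CO2; CellTiter-Fluor viability read (Ex 405/Em 525), then BugLite luciferase luminescence = Nrf2 activity.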
12-LOX inh: Primary qHTS assay for inhibitors of human arachidonate 12S-lipoxygenase (ALOX12): Round 2; Polyunsaturated fatty acid lipoxygenase ALOX12 (Homo sapiens), P18054; purified 12hLO, xylenol orange hydroperoxide absorbance; Potency, µM (highest dose often 108 µM), for inactives: at the highest dose activity change, negative = inhibition, usual class: inhibitors; 1.1% of 580,000 active; AID 1671190, 2021; further: potency means the concentration at half of the fitted maximal effect; on the % scale 0 is the no-effect control and ±100 the full control effect
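Hydroperoxide product was detected by ferrous iron/xylenol orange as the 573 to 405 nm absorbance ratio. Arachidonic acid at 40 uM (final) was turned over for 30 min at room temperature by 150 nM human 12hLO, pH 7.0 Hepes buffer, after 15 min compound preincubation.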
Nrf2 ARE act: qHTS of Nrf2 Activators; AREc32 ARE-luciferase reporter (MCF7-derived line), luminescence, 24 h; Potency, µM (series often up to 46.1 µM), for inactives: at the highest dose activation, usual class: activators; 0.31% of 410,000 active; further: potency means the concentration at half of the fitted maximal effect; % of control where 0% means no effect; nearly all actives have a fitted effect of over 65% in size
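AREc32_Fluc, 1000 cells/well, OPTI-MEM + 5% FBS, o/n 37 deg C 5% CO2; 23 nL cpd by pin tool, 24 hr; Steady-Glo 30 min RT, luminescence.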
* hit, by the source's call; ? = inconclusive; . = not tested or not shown; ! = repeats disagree. Compounds with a hit are over-represented: about 2.7% of the library has one in this group of screens. Unless noted, the call rests on the fitted dose curve; in most records, active means well fitted curve in the direction sought with a large enough effect; inconclusive means small, poorly fitted or top-dose-only effect, or another doubt; inactive means no such curve, though single readings can be large; an effect the other way counts as inactive or inconclusive.

SMILES	A549 tox	ERG Ets-DNA blk	LDHA block	Nrf2 block	12-LOX inh	Nrf2 ARE act
Cc1ccc(-c2nc3nc(C)cc(N4CCN(c5cccc(C)c5)C(C)C4)n3n2)cc1 (stereo not given)	0%	8%	0	4%	?	0%
CCOC(=O)C1(Cc2ccccc2C(F)(F)F)CCN(Cc2ccccn2)CC1	.	.	.	.	16µM*	.
CCn1c(CCCCc2n[nH]c(=S)n2CC)n[nH]c1=S	6%	-3%	-6	-1%	-28%	0%
OCCN(Cc1cccnc1)Cc1ccccn1	21µM*	-12%	18	14%	2%	2%
O=C(CCc1ncc(-c2ccccc2)o1)N1CCc2ccccc21	.	.	8	.	?	.
CS(=O)c1ccccc1O (stereo not given)	2%	4%	-9	19%	-6%	0%
CC1CN(c2ccccc2C=O)CC(C)O1 (stereo not given)	.	.	0	.	-30%	.
CCc1ccc(OCC(O)Cn2c(=O)c3ccccc3n3nc(C)cc23)cc1 (stereo not given)	.	.	19	.	-2%	.
CCOC(=O)c1ccc(N2C(=O)c3n[nH]c(-c4ccco4)c3C2c2ccccc2OC)cc1 (stereo not given)	-21%	-3%	-1	26µM*	-22%	-3%
O=C(O)CCC(=O)Nc1sc2c(c1C(=O)Nc1ccccc1)CCCCC2	-1%	6%	-1	14%	14µM*!	14µM*!
CCn1c(CCCOc2ccc(Cl)cc2Cl)n[nH]c1=S	1%	6%	-1	-19%	25µM*!	8%
CCCS(=O)(=O)N1CCN(Cc2cc(=O)n3nc(-c4ccc(OC)cc4)sc3n2)CC1	.	.	-1	.	?	.
O=C(N/N=C/c1cccc(Oc2ccccc2)c1)c1cccc(O)c1	-5%	9%	-13	13%	480%	0%
O=C(/C=C/c1ccc(-c2ccccc2Cl)o1)c1ccccc1Br	.	.	0	.	4.5µM*	.
CCN1C(=O)/C(=C2\C=Cc3cc(C)ccc3N2CC)OC1=S	-15%	0%	-7	-2%	21%	0%
N=c1c2ccccc2nnn1-c1ccccc1[N+](=O)[O-]	4%	.	-8	0%	1%	14µM*
Oc1ccccc1/C=N/Nc1ccccc1	9%	0%	7	?	32µM*	15%
O=C(O)c1ccc(N/N=C/C(Br)=C/c2ccccc2)cc1	?	0%	-11	?	40µM*	?
O=C(/C=C/c1ccccc1Cl)Nc1nc(-c2cccs2)ns1	-3%	2%	-9	12%	-11%	6.3µM*
NC(=S)c1ccc(C(F)(F)F)cc1	.	.	-1	.	?	.
CCSc1ncc(Cl)c(C(=O)Nc2ccc(S(=O)(=O)N3CCC(C)CC3)cc2)n1	16%	-9%	3	?	-29%	-1%
CCn1nc(C)cc1C(=O)NC1CCCc2c1cnn2-c1ccc(C)c(C)c1 (stereo not given)	-13%	-9%	-3	12µM*	3%	0%
[2H]C(CCOS(N)(=O)=O)c1ccc(C(C)(C)C)cc1 (stereo not given)	-3%	10%	-2	5.2µM*	14%	-1%
CCCc1cc(=O)oc2c(C)c(OC(C)C(=O)NCCCn3ccnc3)ccc12 (stereo not given)	.	.	-33*	.	64%	.
N#CC(C(=O)NCc1ccccc1)c1nc2ccccc2nc1N1CCN(c2ccc(F)cc2)CC1 (stereo not given)	.	.	5	.	?	.
COc1ccc(-c2cc(C(=O)NCCc3ccccc3)c3c(-c4ccc(Cl)cc4)[nH]nc3n2)cc1	?	1%	-18	23µM*	-32%	-1%
O=C(O)CNS(=O)(=O)c1cccc(C(=O)/C=C/c2ccccc2Cl)c1	.	.	1	.	?	.
